From the supplement of paper PMC10849652
The full data set covers some 8,800 targets. This sample favours those with a hit. About 0.5% of all pairs of compound and target were hits.

Columns and labels:
Test in all cases: log2 fold change, soluble protein after heating vs DMSO (PISA); higher = thermal stabilisation; K562 lysate, 10 uM; active = over 0.2 and 3.5 SD of the protein, either way, in both replicates (recomputed)
alvocidib = compound: CN1CC[C@H](c2c(O)cc(O)c3c(=O)cc(-c4ccccc4Cl)oc23)[C@H](O)C1 [alvocidib]
Summary of the method: (§1)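 Quantification was by TMTpro 16plex LC-MS/MS with equalised channel sums, applied to the supernatant after 21,000xg for 90 min. Samples were crude K562 extract at 1 mg/mL protein in PBS pH 7.4 with 1 mM MgCl2, treated with 10 μM compound for 30 min, heated for 3 min across 48°C-58°C, pooled and brought to 0.5% NP-40 at 4°C. Values are log-two fold changes in thermal stability relative to solvent controls, from duplicates.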

Tubastatin A = compound: CN1CCc2c(c3ccccc3n2Cc2ccc(C(=O)NO)cc2)C1 [Tubastatin A]
Summary of the method: as §1

[1] = compound: CNC(=O)C1=CC=CC=C1NC2=NC(=NC=C2Cl)NC3=C(C=C(C=C3)N4CCOCC4)OC
Summary of the method: as §1

defactinib = compound: CNC(=O)c1ccc(Nc2ncc(C(F)(F)F)c(NCc3nccnc3N(C)S(C)(=O)=O)n2)cc1 [defactinib]
Summary of the method: as §1

[2] = compound: CNc1nc(-c2ccc3c(N)n[nH]c3c2)cc(N2C[C@@H](C(=O)NC3CCCCC3)CC[C@H]2C)n1
Summary of the method: as §1

encorafenib = compound: COC(=O)N[C@@H](C)CNc1nccc(-c2cn(C(C)C)nc2-c2cc(Cl)cc(NS(C)(=O)=O)c2F)n1 [encorafenib]
Summary of the method: as §1

[3] = compound: COC(=O)[C@H](CCSC)NC(=O)C1=C(C=C(C=C1)NC[C@H](CS)N)C2=CC=CC=C2
Summary of the method: as §1

alisertib = compound: COc1cc(Nc2ncc3c(n2)-c2ccc(Cl)cc2C(c2c(F)cccc2OC)=NC3)ccc1C(=O)O [alisertib]
Summary of the method: as §1

[4] = compound: COc1cc2nc(-c3cc(F)ccc3O)nc(N[C@@H]3CNC[C@H]3C(C)(C)O)c2cc1OC
Summary of the method: as §1

gefitinib = compound: COc1cc2ncnc(Nc3ccc(F)c(Cl)c3)c2cc1OCCCN1CCOCC1 [gefitinib]
Summary of the method: as §1

lapatinib = compound: CS(=O)(=O)CCNCc1ccc(-c2ccc3ncnc(Nc4ccc(OCc5cccc(F)c5)c(Cl)c4)c3c2)o1 [lapatinib]
Summary of the method: as §1

pictilisib = compound: CS(=O)(=O)N1CCN(Cc2cc3nc(-c4cccc5[nH]ncc45)nc(N4CCOCC4)c3s2)CC1 [pictilisib]
Summary of the method: as §1

crizotinib = compound: C[C@@H](Oc1cc(-c2cnn(C3CCNCC3)c2)cnc1N)c1c(Cl)ccc(F)c1Cl [crizotinib]
Summary of the method: as §1

[5] = compound: C[C@H](C1=CC=C(C=C1)C(=O)NC2=C3C=CNC3=NC=C2)N
Summary of the method: as §1

duvelisib = compound: C[C@H](Nc1ncnc2nc[nH]c12)c1cc2cccc(Cl)c2c(=O)n1-c1ccccc1 [duvelisib]
Summary of the method: as §1

gandotinib = compound: Cc1cc(Nc2cc(CN3CCOCC3)c3nc(C)c(Cc4ccc(Cl)cc4F)n3n2)n[nH]1 [gandotinib]
Summary of the method: as §1

tozasertib = compound: Cc1cc(Nc2cc(N3CCN(C)CC3)nc(Sc3ccc(NC(=O)C4CC4)cc3)n2)n[nH]1 [tozasertib]
Summary of the method: as §1

doramapimod = compound: Cc1ccc(-n2nc(C(C)(C)C)cc2NC(=O)Nc2ccc(OCCN3CCOCC3)c3ccccc23)cc1 [doramapimod]
Summary of the method: as §1

bafetinib = compound: Cc1ccc(NC(=O)c2ccc(CN3CC[C@H](N(C)C)C3)c(C(F)(F)F)c2)cc1Nc1nccc(-c2cncnc2)n1 [bafetinib]
Summary of the method: as §1

[6] = compound: Cc1cccc(CC(=O)N2CCc3c2ccc(-c2cn(C)c4ncnc(N)c24)c3F)n1
Summary of the method: as §1

Measured: log2 fold change

GALNT2 (UniProt Q10471)
Sequence of UniProt Q10471 (Q10471 whole entry, looked up): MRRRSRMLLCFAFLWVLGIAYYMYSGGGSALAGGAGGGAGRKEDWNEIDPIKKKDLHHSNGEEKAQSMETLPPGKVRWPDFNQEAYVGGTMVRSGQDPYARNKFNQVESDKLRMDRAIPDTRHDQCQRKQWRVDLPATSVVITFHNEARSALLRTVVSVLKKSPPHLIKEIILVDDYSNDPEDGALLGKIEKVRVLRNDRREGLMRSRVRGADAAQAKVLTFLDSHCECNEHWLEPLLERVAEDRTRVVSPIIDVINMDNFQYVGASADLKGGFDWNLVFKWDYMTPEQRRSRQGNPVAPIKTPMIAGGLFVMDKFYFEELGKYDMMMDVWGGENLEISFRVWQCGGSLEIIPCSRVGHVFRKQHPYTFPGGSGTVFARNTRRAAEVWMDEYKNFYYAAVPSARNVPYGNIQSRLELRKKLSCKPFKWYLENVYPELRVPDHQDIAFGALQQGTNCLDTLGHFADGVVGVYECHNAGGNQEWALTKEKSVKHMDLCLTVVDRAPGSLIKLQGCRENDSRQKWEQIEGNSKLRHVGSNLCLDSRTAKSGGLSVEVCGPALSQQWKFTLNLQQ
active: gandotinib 0.272
inactive: alvocidib -0.069 | Tubastatin A 0.073 | [1] -0.004 | defactinib 0.008 | [2] -0.057 | encorafenib 0.048 | [3] -0.047 | alisertib 0.028 | [4] -0.021 | gefitinib -0.021 | lapatinib -0.016 | pictilisib -0.039 | crizotinib 0.009 | [5] -0.074 | duvelisib -0.044 | tozasertib 0.047 | doramapimod -0.014 | bafetinib -0.002 | [6] 0.18

EPHX2 (UniProt P34913)
Sequence of UniProt P34913 (P34913 whole entry, looked up): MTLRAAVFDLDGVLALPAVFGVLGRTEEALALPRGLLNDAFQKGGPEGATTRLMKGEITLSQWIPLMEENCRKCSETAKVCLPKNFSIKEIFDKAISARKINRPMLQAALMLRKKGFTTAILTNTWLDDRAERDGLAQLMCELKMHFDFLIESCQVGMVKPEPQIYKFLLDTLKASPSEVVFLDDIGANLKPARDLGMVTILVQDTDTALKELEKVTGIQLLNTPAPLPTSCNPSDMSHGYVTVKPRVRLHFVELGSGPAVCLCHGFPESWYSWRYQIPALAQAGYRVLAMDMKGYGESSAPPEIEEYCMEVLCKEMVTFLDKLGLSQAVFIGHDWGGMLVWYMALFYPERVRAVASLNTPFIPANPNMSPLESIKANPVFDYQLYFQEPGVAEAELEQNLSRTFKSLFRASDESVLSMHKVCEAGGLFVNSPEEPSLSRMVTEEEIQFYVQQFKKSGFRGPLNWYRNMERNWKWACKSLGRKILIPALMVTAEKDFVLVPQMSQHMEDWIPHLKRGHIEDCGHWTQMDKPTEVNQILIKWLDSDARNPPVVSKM
inactive: alvocidib -0.018 | Tubastatin A 0.183 | [1] -0.023 | defactinib -0.002 | [2] 0.123 | encorafenib -0.02 | [3] -0.058 | alisertib -0.045 | [4] -0.007 | gefitinib -0.002 | lapatinib -0.031 | pictilisib -0.019 | crizotinib 0.061 | [5] 0.008 | duvelisib -0.031 | gandotinib 0.057 | tozasertib 0.116 | doramapimod -0.079 | bafetinib 0.131 | [6] 0.012

EXOC1 (UniProt Q9NV70)
inactive: alvocidib 0.01 | Tubastatin A -0.139 | [1] 0.006 | defactinib 0.022 | [2] -0.086 | encorafenib 0.014 | [3] 0.012 | alisertib 0.007 | [4] -0.015 | gefitinib 0.015 | lapatinib -0.013 | pictilisib 0.029 | crizotinib -0.041 | [5] 0.04 | duvelisib 0.016 | gandotinib -0.186 | tozasertib -0.004 | doramapimod 0.023 | bafetinib -0.04 | [6] 0.024

FAM83D (UniProt Q9H4H8)
Sequence of UniProt Q9H4H8 (Q9H4H8 whole entry, looked up): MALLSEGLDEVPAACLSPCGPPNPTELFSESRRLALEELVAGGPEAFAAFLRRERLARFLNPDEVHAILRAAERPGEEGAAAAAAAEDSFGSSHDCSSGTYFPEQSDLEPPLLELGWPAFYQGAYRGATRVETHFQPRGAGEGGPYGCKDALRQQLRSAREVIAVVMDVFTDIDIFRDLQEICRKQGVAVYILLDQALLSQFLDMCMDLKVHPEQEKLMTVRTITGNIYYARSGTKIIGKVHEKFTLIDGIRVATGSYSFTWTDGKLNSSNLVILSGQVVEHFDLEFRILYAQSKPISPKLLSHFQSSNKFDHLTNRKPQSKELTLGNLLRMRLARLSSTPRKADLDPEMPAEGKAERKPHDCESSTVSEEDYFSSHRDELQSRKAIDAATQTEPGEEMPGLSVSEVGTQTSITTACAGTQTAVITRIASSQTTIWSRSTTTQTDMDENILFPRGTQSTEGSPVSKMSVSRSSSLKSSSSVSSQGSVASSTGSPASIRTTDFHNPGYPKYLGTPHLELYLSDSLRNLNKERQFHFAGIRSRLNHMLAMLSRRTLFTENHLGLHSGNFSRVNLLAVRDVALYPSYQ
inactive: alvocidib -0.009 | Tubastatin A -0.044 | [1] 0.005 | defactinib -0.007 | [2] 0.022 | encorafenib 0.026 | [3] 0.017 | alisertib 0.015 | [4] 0.062 | gefitinib 0.009 | lapatinib -0.01 | pictilisib -0.024 | crizotinib -0.026 | [5] -0.021 | duvelisib -0.002 | gandotinib -0.018 | tozasertib -0.038 | doramapimod 0.009 | bafetinib -0.116 | [6] 0.031

FNBP1L (UniProt Q5T0N5)
inactive: alvocidib 0.04 | Tubastatin A -0.043 | [1] 0.023 | defactinib -0.066 | encorafenib 0.045 | [3] 0.034 | alisertib 0.005 | [4] -0.015 | gefitinib 0.099 | lapatinib 0.005 | pictilisib 0 | crizotinib -0.039 | [5] -0.023 | duvelisib -0.115 | gandotinib 0.002 | tozasertib -0.003 | doramapimod 0.113 | bafetinib -0.089 | [6] -0.026
active: [2] 0.357

EIF2D (UniProt P41214)
inactive: alvocidib 0.017 | Tubastatin A -0.083 | [1] 0.003 | defactinib 0.033 | [2] -0.024 | encorafenib -0.014 | [3] 0.164 | alisertib 0.013 | [4] -0.018 | gefitinib -0.031 | lapatinib -0.002 | pictilisib -0.014 | crizotinib -0.067 | [5] 0.024 | duvelisib 0.022 | gandotinib -0.084 | tozasertib 0.029 | doramapimod 0.032 | bafetinib -0.063 | [6] -0.01

ENGASE (UniProt Q8NFI3)
Sequence of UniProt Q8NFI3 (Q8NFI3 whole entry, looked up): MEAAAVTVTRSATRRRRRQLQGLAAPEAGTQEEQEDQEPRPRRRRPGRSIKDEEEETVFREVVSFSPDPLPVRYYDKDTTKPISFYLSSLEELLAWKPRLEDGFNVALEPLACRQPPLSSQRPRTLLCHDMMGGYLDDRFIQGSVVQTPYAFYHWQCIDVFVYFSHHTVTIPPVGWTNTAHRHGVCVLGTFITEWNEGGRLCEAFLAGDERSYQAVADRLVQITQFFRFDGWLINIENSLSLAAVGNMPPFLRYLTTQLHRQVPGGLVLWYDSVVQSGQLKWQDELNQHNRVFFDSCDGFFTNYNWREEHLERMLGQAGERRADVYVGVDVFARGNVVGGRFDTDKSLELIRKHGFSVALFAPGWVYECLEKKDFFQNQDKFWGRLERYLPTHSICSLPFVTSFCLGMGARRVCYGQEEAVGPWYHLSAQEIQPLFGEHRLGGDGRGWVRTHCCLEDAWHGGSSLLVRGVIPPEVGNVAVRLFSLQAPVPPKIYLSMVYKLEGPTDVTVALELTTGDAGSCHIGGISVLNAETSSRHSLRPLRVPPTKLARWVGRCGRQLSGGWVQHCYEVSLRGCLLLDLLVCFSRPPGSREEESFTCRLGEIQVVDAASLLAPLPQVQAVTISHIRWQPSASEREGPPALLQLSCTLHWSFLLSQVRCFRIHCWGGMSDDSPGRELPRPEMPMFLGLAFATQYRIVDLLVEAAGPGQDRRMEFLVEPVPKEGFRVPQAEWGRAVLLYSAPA
inactive: alvocidib -0.144 | Tubastatin A -0.02 | [1] 0.043 | defactinib -0.011 | [2] 0.02 | encorafenib 0.018 | [3] -0.056 | alisertib 0.025 | [4] -0.015 | gefitinib 0.018 | lapatinib -0.02 | pictilisib 0 | crizotinib 0.011 | [5] -0.048 | duvelisib -0.025 | gandotinib 0.116 | tozasertib 0.051 | doramapimod 0.033 | bafetinib 0.003 | [6] 0.148

FASTKD5 (UniProt Q7L8L6)
Sequence of UniProt Q7L8L6 (Q7L8L6 whole entry, looked up): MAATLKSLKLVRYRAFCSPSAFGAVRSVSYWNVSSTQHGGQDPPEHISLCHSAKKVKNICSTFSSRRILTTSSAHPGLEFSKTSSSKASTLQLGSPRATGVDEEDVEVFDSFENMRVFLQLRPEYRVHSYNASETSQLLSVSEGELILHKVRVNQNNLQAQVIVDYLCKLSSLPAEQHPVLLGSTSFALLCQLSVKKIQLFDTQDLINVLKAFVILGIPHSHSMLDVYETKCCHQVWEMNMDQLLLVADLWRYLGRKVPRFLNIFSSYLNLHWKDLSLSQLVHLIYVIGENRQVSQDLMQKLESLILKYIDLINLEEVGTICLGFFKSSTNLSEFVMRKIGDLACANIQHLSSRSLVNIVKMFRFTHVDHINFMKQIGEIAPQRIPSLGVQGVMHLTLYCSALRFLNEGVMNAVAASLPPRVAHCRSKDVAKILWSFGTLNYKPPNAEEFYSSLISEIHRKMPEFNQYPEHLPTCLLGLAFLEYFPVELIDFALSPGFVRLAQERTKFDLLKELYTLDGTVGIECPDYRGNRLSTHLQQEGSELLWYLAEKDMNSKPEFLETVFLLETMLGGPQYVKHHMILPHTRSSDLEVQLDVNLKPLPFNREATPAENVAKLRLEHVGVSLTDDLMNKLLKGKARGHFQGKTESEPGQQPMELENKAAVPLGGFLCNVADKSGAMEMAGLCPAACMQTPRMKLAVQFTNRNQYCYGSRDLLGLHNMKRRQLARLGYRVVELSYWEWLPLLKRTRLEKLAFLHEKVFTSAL
inactive: alvocidib 0.024 | Tubastatin A -0.11 | [1] 0.03 | defactinib 0.011 | [2] -0.017 | encorafenib 0.064 | [3] 0.135 | alisertib 0.002 | [4] 0.072 | gefitinib -0.018 | lapatinib -0.025 | pictilisib 0.085 | crizotinib -0.075 | [5] 0.089 | duvelisib -0.042 | gandotinib -0.193 | tozasertib 0.056 | doramapimod 0.036 | bafetinib 0.169 | [6] -0.056

FKBP8 isoform 2 (UniProt Q14318)
inactive: alvocidib 0.004 | Tubastatin A -0.123 | [1] 0.02 | defactinib 0.024 | [2] -0.018 | encorafenib 0.009 | [3] 0.112 | alisertib 0.027 | [4] 0.001 | gefitinib 0.01 | lapatinib -0.041 | pictilisib -0.036 | crizotinib -0.12 | [5] -0.035 | duvelisib 0.044 | gandotinib -0.021 | tozasertib -0.024 | doramapimod 0.064 | bafetinib -0.07 | [6] 0.013

ELF2 (UniProt Q15723)
Sequence of UniProt Q15723 (Q15723 whole entry, looked up): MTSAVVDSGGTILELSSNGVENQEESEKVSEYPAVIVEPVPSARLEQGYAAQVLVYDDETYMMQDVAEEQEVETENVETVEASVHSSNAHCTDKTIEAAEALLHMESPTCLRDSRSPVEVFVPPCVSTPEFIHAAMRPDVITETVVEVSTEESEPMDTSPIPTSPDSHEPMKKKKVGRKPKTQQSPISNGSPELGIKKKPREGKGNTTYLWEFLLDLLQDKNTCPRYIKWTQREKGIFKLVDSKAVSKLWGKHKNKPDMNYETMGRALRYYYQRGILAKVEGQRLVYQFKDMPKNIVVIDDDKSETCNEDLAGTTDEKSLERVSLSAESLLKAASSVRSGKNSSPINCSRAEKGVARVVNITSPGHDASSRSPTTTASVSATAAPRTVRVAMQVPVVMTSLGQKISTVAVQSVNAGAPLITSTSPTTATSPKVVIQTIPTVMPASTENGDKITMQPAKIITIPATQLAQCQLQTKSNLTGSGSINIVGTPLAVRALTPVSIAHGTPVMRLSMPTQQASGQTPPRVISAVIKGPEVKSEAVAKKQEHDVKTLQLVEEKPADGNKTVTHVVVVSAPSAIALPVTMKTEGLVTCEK
inactive: alvocidib 0.023 | Tubastatin A 0.016 | [1] 0.024 | defactinib -0.013 | [2] -0.062 | encorafenib 0.028 | [3] 0.038 | alisertib -0.101 | [4] -0.06 | gefitinib 0.047 | pictilisib 0.039 | crizotinib -0.085 | [5] 0.033 | duvelisib 0.072 | gandotinib -0.046 | tozasertib -0.033 | doramapimod -0.042 | bafetinib -0.119 | [6] -0.075
active: lapatinib 0.256

ERCC4 (UniProt Q92889)
active: [5] -0.544
inactive: alvocidib -0.268 | Tubastatin A -0.021 | [1] 0.058 | defactinib 0.101 | [2] -0.029 | encorafenib -0.065 | [3] -0.001 | alisertib 0.047 | [4] 0.024 | gefitinib 0.044 | lapatinib -0.023 | pictilisib -0.013 | crizotinib -0.031 | duvelisib 0.003 | gandotinib 0.054 | tozasertib -0.059 | doramapimod 0.087 | bafetinib -0.101 | [6] 0.159

EPB41 (UniProt P11171)
inactive: alvocidib 0.044 | Tubastatin A -0.02 | [1] 0.011 | defactinib 0.015 | [2] -0.067 | encorafenib 0.01 | [3] -0.001 | alisertib 0.02 | [4] -0.036 | gefitinib 0.007 | lapatinib -0.009 | pictilisib -0.015 | crizotinib -0.007 | [5] 0.04 | duvelisib -0.016 | gandotinib -0.105 | tozasertib 0.035 | doramapimod 0.01 | bafetinib -0.013 | [6] -0.088

FTSJ3 (UniProt Q8IY81)
inactive: alvocidib 0.031 | Tubastatin A -0.073 | [1] -0.018 | defactinib 0.026 | [2] 0.007 | encorafenib -0.028 | [3] 0.031 | alisertib 0.005 | [4] -0.036 | gefitinib 0.004 | lapatinib 0.013 | pictilisib 0.023 | crizotinib -0.037 | [5] -0.031 | duvelisib -0.01 | gandotinib -0.019 | tozasertib -0.019 | doramapimod -0.025 | bafetinib 0.013 | [6] 0.031

FADS1, A0A0A0MR51
active: gandotinib 0.559
inactive: alvocidib 0.03 | Tubastatin A 0.1 | [1] 0.158 | defactinib 0.084 | [2] 0.011 | encorafenib -0.055 | [3] 0.03 | alisertib -0.008 | [4] -0.067 | gefitinib -0.001 | lapatinib 0.203 | pictilisib -0.087 | crizotinib -0.003 | [5] -0.024 | duvelisib -0.029 | tozasertib 0.041 | doramapimod 0.018 | bafetinib 0.027 | [6] 0.083

EIF2B5 (UniProt Q13144)
inactive: alvocidib 0.03 | Tubastatin A -0.06 | [1] 0.04 | defactinib 0.022 | [2] 0.023 | encorafenib -0.009 | [3] 0.046 | alisertib -0.004 | [4] 0.005 | gefitinib -0.016 | lapatinib -0.01 | pictilisib -0.012 | crizotinib -0.009 | [5] -0.005 | duvelisib 0.001 | gandotinib -0.119 | tozasertib -0.019 | doramapimod 0.003 | bafetinib -0.033 | [6] 0.006

FMNL1 isoform 3 (UniProt O95466)
Sequence of UniProt O95466 (O95466 whole entry, looked up): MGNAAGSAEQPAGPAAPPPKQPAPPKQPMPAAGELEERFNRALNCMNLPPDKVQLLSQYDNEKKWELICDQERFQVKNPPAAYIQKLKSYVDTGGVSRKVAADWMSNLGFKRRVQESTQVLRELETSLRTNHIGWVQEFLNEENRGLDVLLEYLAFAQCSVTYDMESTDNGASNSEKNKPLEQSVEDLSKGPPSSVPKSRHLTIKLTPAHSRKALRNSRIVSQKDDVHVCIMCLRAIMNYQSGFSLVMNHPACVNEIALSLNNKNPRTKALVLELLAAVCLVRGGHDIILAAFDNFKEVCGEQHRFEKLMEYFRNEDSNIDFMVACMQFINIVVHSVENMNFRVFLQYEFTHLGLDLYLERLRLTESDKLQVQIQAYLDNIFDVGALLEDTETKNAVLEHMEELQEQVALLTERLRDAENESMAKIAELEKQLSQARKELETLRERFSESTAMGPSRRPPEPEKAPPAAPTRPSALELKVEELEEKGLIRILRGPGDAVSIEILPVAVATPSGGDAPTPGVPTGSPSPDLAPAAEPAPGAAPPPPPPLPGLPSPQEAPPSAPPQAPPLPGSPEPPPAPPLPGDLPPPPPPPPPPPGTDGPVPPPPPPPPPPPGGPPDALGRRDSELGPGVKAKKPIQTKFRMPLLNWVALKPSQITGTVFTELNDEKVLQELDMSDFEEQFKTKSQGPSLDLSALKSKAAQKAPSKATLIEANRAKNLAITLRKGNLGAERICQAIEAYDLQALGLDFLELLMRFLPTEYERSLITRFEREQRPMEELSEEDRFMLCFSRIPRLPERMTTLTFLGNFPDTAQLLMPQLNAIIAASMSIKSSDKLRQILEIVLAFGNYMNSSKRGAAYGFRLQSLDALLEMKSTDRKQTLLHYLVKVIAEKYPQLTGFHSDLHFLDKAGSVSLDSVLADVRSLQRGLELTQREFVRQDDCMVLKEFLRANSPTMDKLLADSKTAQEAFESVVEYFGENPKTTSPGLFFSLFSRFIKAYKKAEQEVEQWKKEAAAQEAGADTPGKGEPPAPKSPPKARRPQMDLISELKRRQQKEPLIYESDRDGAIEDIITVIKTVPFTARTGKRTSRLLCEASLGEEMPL
inactive: alvocidib 0.011 | Tubastatin A -0.053 | [1] 0.015 | defactinib 0.021 | [2] 0.015 | encorafenib 0.093 | [3] 0.018 | alisertib 0.029 | [4] 0.044 | gefitinib -0.061 | lapatinib 0.058 | pictilisib 0.005 | crizotinib -0.013 | [5] 0.044 | duvelisib 0 | gandotinib -0.056 | tozasertib -0.051 | doramapimod 0.048 | bafetinib -0.055 | [6] 0.042
